# In article PMC7862700, “An all-to-all approach to the identification of sequence-specific readers for epigenetic DNA modifications on cytosine”:
# Experiments:
# Assay in all cases: DAPPL (digital affinity profiling via proximity ligation, sequencing); 10 mM Tris-HCl pH 7.5, 50 mM NaCl, 1 mM DTT, 4% glycerol, room temperature, 30 min; GST-TFs on glutathione beads, 16-mer random dsDNA library, 0.1% formaldehyde crosslink after washing; high values mean tight binding
# FEV = target: T1, FEV (Homo sapiens, UniProt Q99581 1-238); conditions: protein: recombinant; tags: N-terminal GST; dsDNA, one strand shown
# T1 sequence: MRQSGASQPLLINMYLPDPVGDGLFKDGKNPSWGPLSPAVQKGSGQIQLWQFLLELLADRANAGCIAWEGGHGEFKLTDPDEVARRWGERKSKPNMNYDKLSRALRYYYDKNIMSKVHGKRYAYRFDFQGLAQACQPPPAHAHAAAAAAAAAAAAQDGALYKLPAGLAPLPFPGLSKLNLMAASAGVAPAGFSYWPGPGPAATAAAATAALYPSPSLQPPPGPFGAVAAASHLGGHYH
# Method in brief: (§1)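 GST fusions of human transcription factors were expressed in yeast and captured with glutathione beads. Once given DNA barcodes and pooled alongside a tag-only sample, they were incubated for 30 min at room temperature with 200 nmole of a random double-stranded 16-mer DNA library in Tris/NaCl/DTT/glycerol buffer, then washed, crosslinked (0.1% formaldehyde), proximity-ligated, PCR-amplified and sequenced on an Illumina NextSeq500. The binding signal of each hexamer is its read frequency for a factor divided by its frequency for the tag-only sample.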
# ETV5 = ETV5 (Homo sapiens, UniProt P41161 1-510); conditions: protein: recombinant; tags: N-terminal GST; dsDNA, one strand shown
# Sequence of ETV5 (P41161 whole entry): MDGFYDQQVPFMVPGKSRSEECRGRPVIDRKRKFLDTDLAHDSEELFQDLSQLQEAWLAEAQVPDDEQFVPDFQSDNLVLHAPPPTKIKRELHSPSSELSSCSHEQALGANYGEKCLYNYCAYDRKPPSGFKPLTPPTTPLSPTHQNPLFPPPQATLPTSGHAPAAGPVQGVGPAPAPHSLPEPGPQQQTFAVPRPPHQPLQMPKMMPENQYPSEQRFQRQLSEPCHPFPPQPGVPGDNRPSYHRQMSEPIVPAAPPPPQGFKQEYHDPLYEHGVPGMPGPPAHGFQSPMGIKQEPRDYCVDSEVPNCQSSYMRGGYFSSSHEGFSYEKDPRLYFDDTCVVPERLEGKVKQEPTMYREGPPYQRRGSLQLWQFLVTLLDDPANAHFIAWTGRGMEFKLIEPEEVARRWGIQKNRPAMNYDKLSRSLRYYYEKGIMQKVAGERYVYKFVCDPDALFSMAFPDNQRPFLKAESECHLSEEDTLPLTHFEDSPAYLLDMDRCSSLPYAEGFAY
# Method in brief: as §1
# HSF1 = HSF1 (Homo sapiens, UniProt Q00613 1-529); conditions: protein: recombinant; tags: N-terminal GST; chain copies: 3; dsDNA, one strand shown
# Sequence of HSF1 (Q00613 whole entry): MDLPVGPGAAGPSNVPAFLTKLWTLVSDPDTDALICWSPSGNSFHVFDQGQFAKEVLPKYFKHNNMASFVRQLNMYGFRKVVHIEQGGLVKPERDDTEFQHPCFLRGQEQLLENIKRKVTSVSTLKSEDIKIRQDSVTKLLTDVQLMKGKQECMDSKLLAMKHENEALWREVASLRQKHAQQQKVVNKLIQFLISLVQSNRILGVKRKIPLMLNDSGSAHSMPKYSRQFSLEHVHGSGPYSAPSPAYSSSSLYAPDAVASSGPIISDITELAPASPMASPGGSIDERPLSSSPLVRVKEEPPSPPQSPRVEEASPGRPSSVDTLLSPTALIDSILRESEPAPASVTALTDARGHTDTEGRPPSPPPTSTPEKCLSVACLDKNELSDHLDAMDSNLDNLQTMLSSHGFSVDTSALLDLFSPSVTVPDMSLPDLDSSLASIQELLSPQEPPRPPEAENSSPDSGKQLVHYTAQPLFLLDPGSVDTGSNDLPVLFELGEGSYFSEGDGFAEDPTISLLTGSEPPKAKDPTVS
# Method in brief: as §1
# SPIC = target: T2, SPIC (Homo sapiens, UniProt Q8N5J4 1-248); conditions: protein: recombinant; tags: N-terminal GST; dsDNA, one strand shown
# T2 sequence: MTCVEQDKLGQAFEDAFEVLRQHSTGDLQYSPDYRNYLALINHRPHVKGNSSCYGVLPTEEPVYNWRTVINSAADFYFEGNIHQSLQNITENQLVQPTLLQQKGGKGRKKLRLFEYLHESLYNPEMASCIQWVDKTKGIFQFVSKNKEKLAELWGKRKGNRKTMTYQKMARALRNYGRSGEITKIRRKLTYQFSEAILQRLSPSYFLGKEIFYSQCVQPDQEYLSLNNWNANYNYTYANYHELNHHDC
# Method in brief: as §1
# ELF4 = ELF4 (Homo sapiens, UniProt Q99607 1-663); conditions: protein: recombinant; tags: N-terminal GST; dsDNA, one strand shown
# Sequence of ELF4 (Q99607 whole entry): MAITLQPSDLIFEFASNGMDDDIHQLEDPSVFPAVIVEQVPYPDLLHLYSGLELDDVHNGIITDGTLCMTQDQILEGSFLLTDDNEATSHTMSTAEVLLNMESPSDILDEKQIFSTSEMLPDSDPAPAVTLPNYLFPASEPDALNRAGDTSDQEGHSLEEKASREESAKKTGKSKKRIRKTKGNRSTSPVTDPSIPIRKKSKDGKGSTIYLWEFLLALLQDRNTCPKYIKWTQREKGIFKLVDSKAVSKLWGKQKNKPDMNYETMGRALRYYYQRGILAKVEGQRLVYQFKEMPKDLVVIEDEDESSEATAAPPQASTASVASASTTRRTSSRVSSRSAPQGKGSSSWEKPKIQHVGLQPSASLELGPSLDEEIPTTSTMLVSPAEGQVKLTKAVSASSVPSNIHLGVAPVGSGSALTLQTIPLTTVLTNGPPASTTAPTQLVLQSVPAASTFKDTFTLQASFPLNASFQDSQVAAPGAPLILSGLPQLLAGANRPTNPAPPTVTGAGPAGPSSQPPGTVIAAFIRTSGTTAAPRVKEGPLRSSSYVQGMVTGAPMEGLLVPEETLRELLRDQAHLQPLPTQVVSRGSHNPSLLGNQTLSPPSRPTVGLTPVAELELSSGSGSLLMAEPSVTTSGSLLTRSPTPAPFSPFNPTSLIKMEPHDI
# Method in brief: as §1
# ELK4 = target: T3, ELK4 (Homo sapiens, UniProt P28324-2 1-405); conditions: protein: recombinant; tags: N-terminal GST; dsDNA, one strand shown
# T3 sequence: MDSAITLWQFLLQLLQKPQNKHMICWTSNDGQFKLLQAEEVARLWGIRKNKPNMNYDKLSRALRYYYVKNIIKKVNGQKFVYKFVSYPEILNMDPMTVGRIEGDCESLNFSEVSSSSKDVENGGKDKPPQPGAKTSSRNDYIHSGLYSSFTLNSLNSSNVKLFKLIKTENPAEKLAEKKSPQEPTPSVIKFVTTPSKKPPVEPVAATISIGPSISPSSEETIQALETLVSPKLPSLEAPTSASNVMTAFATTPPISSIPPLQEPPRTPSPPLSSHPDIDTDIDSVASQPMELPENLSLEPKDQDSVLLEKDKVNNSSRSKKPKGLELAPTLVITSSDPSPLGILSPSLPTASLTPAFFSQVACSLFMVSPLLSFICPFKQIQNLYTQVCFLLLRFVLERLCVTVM
# Method in brief: as §1
# ETV2 = target: T4, ETV2 (Homo sapiens, UniProt O00321 1-342); conditions: protein: recombinant; tags: N-terminal GST; dsDNA, one strand shown
# T4 sequence: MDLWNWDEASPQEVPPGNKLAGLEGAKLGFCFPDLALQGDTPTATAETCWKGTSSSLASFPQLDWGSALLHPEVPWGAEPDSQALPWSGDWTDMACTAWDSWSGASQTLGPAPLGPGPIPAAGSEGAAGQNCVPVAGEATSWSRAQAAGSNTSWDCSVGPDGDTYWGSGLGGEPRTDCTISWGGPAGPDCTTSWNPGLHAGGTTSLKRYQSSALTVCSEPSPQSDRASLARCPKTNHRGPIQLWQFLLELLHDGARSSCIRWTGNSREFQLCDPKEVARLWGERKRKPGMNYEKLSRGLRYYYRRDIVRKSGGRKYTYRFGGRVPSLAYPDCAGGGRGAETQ
# Method in brief: as §1
# ELF3 = target: T5, ELF3 (Homo sapiens, UniProt P78545 1-371); conditions: protein: recombinant; tags: N-terminal GST; dsDNA, one strand shown
# T5 sequence: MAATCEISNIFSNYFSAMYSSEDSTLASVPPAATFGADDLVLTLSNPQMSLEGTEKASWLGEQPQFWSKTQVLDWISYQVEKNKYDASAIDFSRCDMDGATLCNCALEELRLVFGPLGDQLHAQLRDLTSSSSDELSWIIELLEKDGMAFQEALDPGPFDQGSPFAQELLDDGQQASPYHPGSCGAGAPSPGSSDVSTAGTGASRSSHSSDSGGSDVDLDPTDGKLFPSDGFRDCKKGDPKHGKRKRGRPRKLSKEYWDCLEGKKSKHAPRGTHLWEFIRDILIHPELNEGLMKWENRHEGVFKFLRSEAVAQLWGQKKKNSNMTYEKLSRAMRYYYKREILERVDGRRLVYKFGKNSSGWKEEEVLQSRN
# Method in brief: as §1
# CRX = CRX (Homo sapiens, UniProt O43186 1-299); conditions: protein: recombinant; tags: N-terminal GST; dsDNA, one strand shown
# Sequence of CRX (O43186 whole entry): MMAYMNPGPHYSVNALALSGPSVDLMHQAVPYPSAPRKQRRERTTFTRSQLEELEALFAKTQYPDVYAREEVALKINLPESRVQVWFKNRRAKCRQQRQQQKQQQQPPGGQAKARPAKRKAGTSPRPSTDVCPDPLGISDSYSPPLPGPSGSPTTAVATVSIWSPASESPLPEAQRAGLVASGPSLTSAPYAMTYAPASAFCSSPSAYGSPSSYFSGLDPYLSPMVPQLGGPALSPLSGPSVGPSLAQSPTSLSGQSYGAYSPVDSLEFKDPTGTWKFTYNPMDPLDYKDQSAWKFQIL
# Method in brief: as §1
# ETV1 = ETV1 (Homo sapiens, UniProt P50549 1-477); conditions: protein: recombinant; tags: N-terminal GST; dsDNA, one strand shown
# Sequence of ETV1 (P50549 whole entry): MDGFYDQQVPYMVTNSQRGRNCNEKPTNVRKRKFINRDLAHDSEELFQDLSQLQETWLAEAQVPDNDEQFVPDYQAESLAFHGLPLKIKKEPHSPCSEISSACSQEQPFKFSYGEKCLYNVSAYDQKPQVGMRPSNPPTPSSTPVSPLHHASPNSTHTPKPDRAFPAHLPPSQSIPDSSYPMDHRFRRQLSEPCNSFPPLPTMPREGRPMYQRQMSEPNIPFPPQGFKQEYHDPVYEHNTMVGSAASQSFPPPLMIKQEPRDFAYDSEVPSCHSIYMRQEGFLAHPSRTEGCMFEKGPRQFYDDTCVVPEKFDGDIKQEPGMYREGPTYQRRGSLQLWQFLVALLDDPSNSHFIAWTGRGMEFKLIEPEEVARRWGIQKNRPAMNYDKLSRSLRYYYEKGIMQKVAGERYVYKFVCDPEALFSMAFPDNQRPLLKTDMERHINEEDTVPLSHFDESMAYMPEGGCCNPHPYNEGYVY
# Method in brief: as §1
Sequence,binding signal (FEV),binding signal (ETV5),binding signal (HSF1),binding signal (SPIC),binding signal (ELF4),binding signal (ELK4),binding signal (ETV2),binding signal (ELF3),binding signal (CRX),binding signal (ETV1)
ACTAAT,"1.19 fold enrichment (6-mer frequency, TF over GST control)","1.3 fold enrichment (6-mer frequency, TF over GST control)","1.81 fold enrichment (6-mer frequency, TF over GST control)","1.46 fold enrichment (6-mer frequency, TF over GST control)","1.36 fold enrichment (6-mer frequency, TF over GST control)","1.24 fold enrichment (6-mer frequency, TF over GST control)","1.38 fold enrichment (6-mer frequency, TF over GST control)","1.33 fold enrichment (6-mer frequency, TF over GST control)","2.71 fold enrichment (6-mer frequency, TF over GST control)","1.3 fold enrichment (6-mer frequency, TF over GST control)"
TAGCTA,"1.22 fold enrichment (6-mer frequency, TF over GST control)","1.24 fold enrichment (6-mer frequency, TF over GST control)","1.47 fold enrichment (6-mer frequency, TF over GST control)","1.22 fold enrichment (6-mer frequency, TF over GST control)","1.28 fold enrichment (6-mer frequency, TF over GST control)","1.3 fold enrichment (6-mer frequency, TF over GST control)","1.27 fold enrichment (6-mer frequency, TF over GST control)","1.17 fold enrichment (6-mer frequency, TF over GST control)","1.58 fold enrichment (6-mer frequency, TF over GST control)","1.27 fold enrichment (6-mer frequency, TF over GST control)"
TTTACA,"1.2 fold enrichment (6-mer frequency, TF over GST control)","1.19 fold enrichment (6-mer frequency, TF over GST control)","1.32 fold enrichment (6-mer frequency, TF over GST control)","1.19 fold enrichment (6-mer frequency, TF over GST control)","1.26 fold enrichment (6-mer frequency, TF over GST control)","1.32 fold enrichment (6-mer frequency, TF over GST control)","1.26 fold enrichment (6-mer frequency, TF over GST control)","1.4 fold enrichment (6-mer frequency, TF over GST control)","1.55 fold enrichment (6-mer frequency, TF over GST control)","1.3 fold enrichment (6-mer frequency, TF over GST control)"
GGACCT,"1.47 fold enrichment (6-mer frequency, TF over GST control)","1.37 fold enrichment (6-mer frequency, TF over GST control)","1.18 fold enrichment (6-mer frequency, TF over GST control)","1.46 fold enrichment (6-mer frequency, TF over GST control)","1.42 fold enrichment (6-mer frequency, TF over GST control)","1.31 fold enrichment (6-mer frequency, TF over GST control)","1.57 fold enrichment (6-mer frequency, TF over GST control)","1.14 fold enrichment (6-mer frequency, TF over GST control)","1.1 fold enrichment (6-mer frequency, TF over GST control)","1.28 fold enrichment (6-mer frequency, TF over GST control)"
ACTTTC,"1.49 fold enrichment (6-mer frequency, TF over GST control)","1.65 fold enrichment (6-mer frequency, TF over GST control)","2.49 fold enrichment (6-mer frequency, TF over GST control)","1.6 fold enrichment (6-mer frequency, TF over GST control)","1.53 fold enrichment (6-mer frequency, TF over GST control)","1.86 fold enrichment (6-mer frequency, TF over GST control)","1.62 fold enrichment (6-mer frequency, TF over GST control)","1.6 fold enrichment (6-mer frequency, TF over GST control)","1.63 fold enrichment (6-mer frequency, TF over GST control)","1.7 fold enrichment (6-mer frequency, TF over GST control)"
CTGAAA,"1.25 fold enrichment (6-mer frequency, TF over GST control)","1.22 fold enrichment (6-mer frequency, TF over GST control)","1.16 fold enrichment (6-mer frequency, TF over GST control)","1.35 fold enrichment (6-mer frequency, TF over GST control)","1.13 fold enrichment (6-mer frequency, TF over GST control)","1.19 fold enrichment (6-mer frequency, TF over GST control)","1.15 fold enrichment (6-mer frequency, TF over GST control)","1.28 fold enrichment (6-mer frequency, TF over GST control)","1 fold enrichment (6-mer frequency, TF over GST control)","1.1 fold enrichment (6-mer frequency, TF over GST control)"
TTCGTT,"1.3 fold enrichment (6-mer frequency, TF over GST control)","1.4 fold enrichment (6-mer frequency, TF over GST control)","1.48 fold enrichment (6-mer frequency, TF over GST control)","1.32 fold enrichment (6-mer frequency, TF over GST control)","1.34 fold enrichment (6-mer frequency, TF over GST control)","1.37 fold enrichment (6-mer frequency, TF over GST control)","1.46 fold enrichment (6-mer frequency, TF over GST control)","1.38 fold enrichment (6-mer frequency, TF over GST control)","1.3 fold enrichment (6-mer frequency, TF over GST control)","1.39 fold enrichment (6-mer frequency, TF over GST control)"
AAAACG,"1.18 fold enrichment (6-mer frequency, TF over GST control)","1.29 fold enrichment (6-mer frequency, TF over GST control)","1.06 fold enrichment (6-mer frequency, TF over GST control)","1.3 fold enrichment (6-mer frequency, TF over GST control)","1.22 fold enrichment (6-mer frequency, TF over GST control)","1.19 fold enrichment (6-mer frequency, TF over GST control)","1.24 fold enrichment (6-mer frequency, TF over GST control)","1.16 fold enrichment (6-mer frequency, TF over GST control)","1.05 fold enrichment (6-mer frequency, TF over GST control)","1.21 fold enrichment (6-mer frequency, TF over GST control)"
